Measurements: PubChem BioAssay
Inconclusive results are not listed. The source made the active and inactive calls. The limit is not given here; nearly all actives have AC50 up to about 26 µM.

test: viability loss in pontine glioma line – cell-based, SU-DIPG-XVII, MIPE5.0, CellTiter-Glo, qHTS, dose response (AID 1347060); details: CellTiter-Glo ATP luminescence;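 as to AC50: cells exposed to compound for 48 hours before viability readout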

SMILES	outcome	AC50
CN1C(=O)N(c2cc(Cl)cc(Cl)c2)C(=O)[C@]12CN(Cc1cc(C(=O)O)cs1)C[C@H]2c1ccc(C#N)cc1	inactive	–
CCS(=O)(=O)N1CCC(C(C)n2c(C)c(C(=O)NCc3c(OC)cc(C)[nH]c3=O)c3ccccc32)CC1 (configuration not stated)	inactive	–
N#Cc1cc2cc(CN3CCC(Nc4ncnc5sc(CC(F)(F)F)cc45)CC3)c(O)cc2n1Cc1cn[nH]c1	–	29.5 µM (active)
CCn1c(N)c(C(=O)NC)c(=O)c2ccc(C#CC(C)(O)COC)nc21 (configuration not stated)	–	20.9 µM (active)
CC[C@H](C)[C@@H]([C@@H](CC(=O)N1CCC[C@H]1[C@H](OC)[C@@H](C)C(=O)N[C@@H](Cc1ccccc1)c1nccs1)OC)N(C)C(=O)[C@@H](NC(=O)[C@H](C(C)C)N(C)C)C(C)C	inactive	–
N#Cc1cccnc1N1CCN(C(=O)c2cccc(Cc3n[nH]c(=O)c4ccccc34)c2)CC1	–	0.059 µM (active)
CC[C@@]1(O)C(=O)OCc2c1cc1n(c2=O)Cc2c-1nc1ccccc1c2CCNC(C)C	–	0.00742 µM (active)
Cc1cccc(-c2nn3c(c2-c2ccnc4ccc(C(N)=O)cc24)CCC3)n1	inactive	–
CC(C)(c1ccc(OCC(O)CO)cc1)c1ccc(OCC(O)CCl)cc1 (configuration not stated)	inactive	–
O=C(Nc1ccnc(NC(=O)C2CC2)c1)c1c(Cl)cccc1Cl	–	9.34 µM (active)
Cc1cc(CS(=O)(=O)c2ccccc2)cc(OCc2ccc(CN3CCC[C@@H]3CO)cc2)c1	–	26.3 µM (active)
CSc1ccc(C(=O)/C=C/c2cc(C)c(OC(C)(C)C(=O)O)c(C)c2)cc1	inactive	–
